Reference: PubChem BioAssay AID1578 (Sanford-Burnham Center for Chemical Genomics, 2009)
In all, about 290,000 compounds went through this assay and about 3,000 (1%) were called active. The sample holds actives, similar compounds and a random draw of the others, so the mix is not that of the screen. Values without a mark were called inactive. Cut-off read from the data, not from the text of the source: active = inhibition mostly above about 36% (no sharp cut-off); inactive = mostly below about 34%.

Assay: inhibition of NOD1-driven NF-kB reporter – cell-based, luminescence, uHTS, primary screen (AID 1578);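 note: HEK-293T reporter cells stimulated with the NOD1 agonist gamma-tri-DAP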
Conditions: NOD1-driven NF-kB luciferase reporter cells, at 4 µM, active compounds read high

Row | Compound | inhibition
1 | Fc1ccc(Sc2ccccc2CNC2=NCCN2)cc1 | -4.9%
2 | C=CCNC(=O)COc1ccc(Oc2ccccc2)cc1 | 52.1% (active)
3 | N#CCCN(C(=O)CCl)c1cccc(Cl)c1 | 58% (active)
4 | Cc1cc(C)n(CC(=O)NCc2cc(-c3nn(C)c(=O)c4ccccc34)ccc2C)n1 | -14%
5 | COc1ccc(OC)c(C(=O)NC2CC(C)(C)Cc3c2cnn3-c2ccccc2)c1 (stereo not drawn) | 53.9% (active)
6 | COc1ccc(-c2coc3c(C)c4oc(=O)c(CCC(=O)O)c(C)c4cc23)cc1 | 10.4%
7 | Cc1nnc(SCc2cn3ccsc3n2)n(N)c1=O | 8.4%
8 | CCc1nc(Nc2ccc(OC)c(OC)c2)c2nnn(Cc3ccccc3Cl)c2n1 | 58.7% (active)
9 | O=S(=O)(c1ccc(Cl)cc1)N1CCC2(CC1)CO2 | -17.5%
10 | O=C(Nc1ccc2oc(-c3ccncc3)nc2c1)c1ccc([N+](=O)[O-])o1 | 22.8%
11 | CC(C)N(Cc1ccccc1)C(=S)Nc1ccccc1F | -3.5%
12 | O=C(CNCc1ccc(F)cc1)Nc1ccc(S(=O)(=O)N2CCOCC2)cc1 | -26.8%
13 | Cc1ccc(C(=O)n2c3ccccc3c3ccccc32)cc1 | 7.1%
14 | Cc1ccc(S(=O)(=O)Cc2ccc(C(=O)N3CCN(c4cccc(C)c4C)CC3)o2)cc1 | 27.1%
15 | Cc1[nH]n(-c2ccccc2)c(=O)c1C=NCCc1ccccc1 | -43.1%
16 | COC(=O)c1ccc(N/N=C/c2cc([N+](=O)[O-])cc(OC)c2O)cc1 | -49.6%
17 | O=C(CSc1nc2ccccc2s1)NC1CCCC1 | 9.6%
18 | O=C(NC(N1CCOCC1)C(Cl)(Cl)Cl)c1ccc(F)cc1 (stereo not drawn) | -23.2%
19 | Cc1ccc(C)c(OCC(=O)Nc2nc3ccc([N+](=O)[O-])cc3s2)c1 | -16.9%
20 | COc1ccc(NC(=O)CCN2C(=O)c3cccc([N+](=O)[O-])c3C2=O)cc1 | -11.3%
21 | CCCCn1c(O)c(N=NC(=O)c2ccncc2)c2cc(Br)ccc21 | 46.8%
22 | O=C(NCCSc1ccc(Br)cc1)c1ccc2nc[nH]c2c1 | -38.2%
23 | O=C(O)c1ccc(Nc2nc3c(s2)CCCC3)cc1 | 69.2% (active)
24 | COCCCNCCCCOc1cccc(Br)c1 | -2.3%
25 | O=C(COn1nnc2ccc(C(F)(F)F)cc21)Nc1c(Cl)cccc1Cl | -17.9%

Row | Compound | inhibition
26 | COc1ccc(-c2cc(NCCc3ccncc3)n3ncnc3n2)cc1 | 2.6%
27 | O=C(NCCc1ccccc1)c1cccc2c1C(=O)N(C1CCCCC1)C2 | -19.5%
28 | Cc1ccc(-c2nc(CSCC(=O)NC3CCN(Cc4ccccc4)CC3)c(C)o2)cc1 | 16%
29 | CC(C)c1ccc(/C=N/Nc2ccc(C(=O)O)cc2)cc1 | 64.4% (active)
30 | N#Cc1c(NC(=O)c2ccccc2)sc2c1CCC2 | -29.6%
31 | C[C@]12CC(O)C3C(CCC4=CC(=O)CC[C@@]43C)C1CCC2c1csc(-c2ccccc2)n1 (stereo partly drawn) | 15.3%
32 | COc1ccc(C(=O)Nc2sc3c(c2C(=O)O)CC(C)(C)OC3)cc1 | -23.2%
33 | COC(=O)c1ccc(CC(=O)c2nc3ccccc3s2)cc1 | -21.3%
34 | OCCCC1CCCN(Cc2cn[nH]c2-c2ccc(F)cc2F)C1 (stereo not drawn) | 75% (active)
35 | C=CCn1c(COc2ccc(Cl)cc2)nnc1SCC(=O)N/N=C/c1ccccc1 | 1.1%
36 | O=C(O)c1cccc(CN2C(=O)S/C(=C/c3ccccc3[N+](=O)[O-])C2=O)c1 | 3.9%
37 | N#Cc1nc(Cc2ccccc2)oc1NCc1ccccc1Cl | 57% (active)
38 | COc1ccc(CN(CC(=O)NCc2ccco2)C(=O)CCC(=O)Nc2ccccn2)cc1 | -20.6%
39 | COCCN(Cc1cc2cc(C)ccc2n2nnnc12)C(=S)Nc1cccc(C)c1 | 33.3%
40 | Cc1ccc(NC(=O)CC2SC(=NC3CCCCC3)NC2=O)cc1 (stereo not drawn) | -23.2%
41 | CN(C)c1ccc(/C=C/c2cc[n+](C)cc2)cc1 | 25%
42 | NS(=O)(=O)c1ccc(NCc2cc(Cl)ccc2OCc2ccc(F)cc2)cc1 | 27.2%
43 | COC(=O)CN(c1ccc(OC)c(OC)c1)S(C)(=O)=O | -16%
44 | O=C(/C=C\Nc1ccc2c(c1)OCO2)c1cccs1 | -64.5%
45 | COc1ccccc1-c1cc(-c2ccccc2)nc(=O)[nH]1 | -2.4%
46 | CC1(C)C2C/C(=N\O)C(C)(/[N+]([O-])=C/c3cccc([N+](=O)[O-])c3)CC21 (stereo not drawn) | 62.4% (active)
47 | CNC(=O)COC(=O)c1ccccc1Nc1ccccc1 | -60.3%
48 | O=C(c1ccccc1-c1nc(-c2ccccc2)no1)N1CCCC1 | -35%
49 | Cn1c(=O)c2c(nc(N/N=C/c3ccc(OC(=O)c4ccco4)cc3)n2Cc2ccc(F)cc2)n(C)c1=O | 33.2%
50 | CN(C)S(=O)(=O)c1ccc(N2CCCC2)c(C(=O)Nc2ccccc2N2CCOCC2)c1 | -0.9%

Row | Compound | inhibition
51 | CCOC(=O)CSc1nnc(Cn2c(=O)sc3ccccc32)n1-c1ccccc1C | 5.4%
52 | CC(=O)C1=C(O)C(=O)N(c2nccs2)C1c1ccccc1 (stereo not drawn) | -8.5%
53 | Cc1nc2ccccc2c(=O)n1N | -11.6%
54 | Nn1cnnc1N/N=C/c1cc(Br)cc(Br)c1O | 82.4% (active)
55 | Clc1ccc(CNCC2CCCO2)cc1 (stereo not drawn) | 5.9%
56 | COc1ccc2cc(C(N)=O)c(=Nc3ccccc3)oc2c1 | 34.9%
57 | Cc1ccc(OCC(=O)NC(C)c2ccc(Cl)c(Cl)c2)c([N+](=O)[O-])n1 (stereo not drawn) | -30.1%
58 | COc1ccccc1-c1cc(C(=O)Nc2ccccc2SC)no1 | -10%
59 | CC1(C)C2C(Cl)(Cl)C2(C)c2ccccc2N1C=O (stereo not drawn) | -3.3%
60 | C(=N\Nc1nc2ccccc2[nH]1)/c1ccc2c(c1)OCCO2 | -1.4%
61 | O=C(N1CCN(c2ccccn2)CC1)C(Cl)(Cl)Cl | 32.8%
62 | COc1ccc(-c2nnn(CC(=O)c3ccccc3)n2)cc1OC | -8.9%
63 | Cc1ccc2c(c1)C(=O)c1c(C(=O)O)cccc1-2 | -14.6%
64 | COc1ccc(/C=N/NC(=O)c2cc(C(C)(C)C)[nH]n2)cc1COc1ccc(F)cc1F | 44.1% (active)
65 | Cc1cccc(NC(=S)NNC(=S)NC2CCCCC2)c1C | -15.3%
66 | CCN(CC)CCn1c(=N)n(CC(O)c2ccco2)c2ccccc21 (stereo not drawn) | 62% (active)
67 | O=C1c2ccccc2N2C(=O)c3ccccc3[C@H]2N1c1ccccc1 | -14.4%
68 | Cc1cccc2c(=O)cc(C(F)(F)F)[nH]c12 | 1.3%
69 | CC(NC(=O)CCc1c[nH]c2ccccc12)c1ccccc1 (stereo not drawn) | -38.3%
70 | NC(=O)/C(=C\c1ccccc1)NC(=O)/C=C/c1ccccc1 | -19%
71 | Oc1[nH]c(=S)sc1C=C1N=c2ccccc2=N1 | -5.9%
72 | C/C(=N\NC(=O)c1ccc(COc2ccccc2)cc1)c1ccncc1 | -26.5%
73 | CCN1CCN(Cc2ccc(NC(=O)c3ccc(C)c(NC(=O)c4ccnnc4)c3)cc2C(F)(F)F)CC1 | 3.7%
74 | Cc1cc(S(=O)(=O)Nc2ccc(C(=O)NCC(C)(C)N3CCOCC3)cc2)ccc1F | -4.6%
75 | CCOc1ccc(C(=O)NC(=S)N(Cc2ccccc2)Cc2ccccc2)cc1 | 51.4%

Row | Compound | inhibition
76 | CCOc1ccccc1NC(=O)CSc1ccccc1 | -13.6%
77 | CC(C)NC(=O)c1ccc(COc2ccc(C(C)(C)C)cc2)o1 | 29.6% (active)
78 | Cn1c(O)c(N=NC(=O)CNC(=O)/C=C/c2ccccc2)c2ccccc21 | 24.3%
79 | O=C(O)c1ccc(-c2cccc([N+](=O)[O-])c2)o1 | 9.4%
80 | CCOC(=O)c1c(-c2ccc(C)cc2)csc1NC1=NS(=O)(=O)c2ccccc21 | 24%
81 | O=C(NNC1=Nc2cccc3cccc1c23)c1ccc(Br)cc1 | 85.4% (active)
82 | COc1ccc(OC)c(C(=O)NC(CC(N)=O)c2ccc(NCCOc3ccccc3)c([N+](=O)[O-])c2)c1 (stereo not drawn) | -4%
83 | CCc1ccc(C(=O)c2cncc(Br)c2)cc1 | -3.9%
84 | O=C(NCc1ccncc1)C(=O)Nc1nc(C23CC4CC(CC(C4)C2)C3)cs1 | -11.3%
85 | COc1cccc2cc(-c3cc(=O)oc4ccc(OCC(C)=O)cc34)oc12 | 39%
86 | CCOC(=O)c1cnc(Nc2nc3ccccc3o2)nc1CSC(=S)N(CC)CC | -23%
87 | COc1cc(=O)[nH]c(SCC(=O)Nc2ccc3ccccc3c2)n1 | -28.4%
88 | COc1ccc2cc3cc(C(=O)NCCC(C)C)oc3nc2c1 | -9.5%
89 | Cc1ccc(CNS(=O)(=O)c2ccc3c(c2)NC(=O)C(C)S3)cc1 (stereo not drawn) | 16.1%
90 | Cc1ccc([N+](=O)[O-])cc1N(CC(=O)NCC1CCCO1)S(C)(=O)=O (stereo not drawn) | 60.2% (active)
91 | O=C(NCC(=O)N1CC(O)CC1C(=O)N1CC(O)CC1C(=O)OCc1ccccc1)OCc1ccccc1 (stereo not drawn) | -13.7%
92 | Cc1ccc(N=Cc2sc(O)c3ccccc23)cc1 | -36.5%
93 | CCCCCCc1cc2cc(S(=O)(=O)c3ccc(C)cc3)c(=O)oc2cc1O | -36.3%
94 | Cc1ccc(-n2c(SCc3ccc(C#N)cc3)nnc2-c2ccccn2)cc1 | 2.2%
95 | CCOC(=O)c1c(C)c2c(=O)[nH]cnc2n1-c1ccccc1 | 32.5% (active)
96 | Cc1ccc(O)c(NC(=O)CSc2ccc(Cl)cc2)c1 | 17%
97 | COc1ccc(-c2cc(C(=O)N3CCN(S(=O)(=O)c4ccccc4)CC3)[nH]n2)cc1 | 4.3%
98 | COCCN1C(=O)c2cc(C(=O)Nc3cccc(F)c3)ccc2C1Nc1cccc(F)c1 (stereo not drawn) | 2.2%
